# From PubChem BioAssay
# Shown are actives, neighbours in structure and some others; about 2.8% of the full set was active somewhere.
# Platelet DG rel = modulates dense granule release in human platelets; AID 1663; human platelet-rich plasma, SFLLRN dense granule ATP release, luminescence; 300,000 tested, 0.22% active; inhibition, %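 (compounds screened at 7.5 µM in platelet-rich plasma)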;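 active means mean replicate score, as percent of positive control, at or above 50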
# p-CIP stab down = p/CIP protein destabilization; F442A p/CIP-EGFP cells, EGFP fluorescence, 16 h; decrease of EGFP signal, % at 10 µM; 290,000 tested, 0.01% active;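 active means EGFP signal decrease of at least 30% at 10 µM or well 3 SD below plate mean, unless failing retest; inactive means the rest, including hits failing retest or dose response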
# HIF act = HIF pathway transcriptional activation; U2OS HRE-luciferase reporter, luminescence; normalized: DMSO 0%, desferrioxamine 100%; activation, % at 7.5 µM (by protocol); 300,000 tested, 0.32% active; AID 1910;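 active means mean activation of at least 10% of the iron chelator positive control signal, with at least half of replicates also reaching 10%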
# AHR act = activators of human aryl hydrocarbon receptor; AHR-responsive luciferase reporter cells, luminescence; activation, % at 5 µM; 320,000 tested, 2.5% active; AID 2796; in the data active means activation above about 47%;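 further: 0% = vehicle wells and 100% = reference agonist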
# Target sequence (P35869 whole entry, looked up): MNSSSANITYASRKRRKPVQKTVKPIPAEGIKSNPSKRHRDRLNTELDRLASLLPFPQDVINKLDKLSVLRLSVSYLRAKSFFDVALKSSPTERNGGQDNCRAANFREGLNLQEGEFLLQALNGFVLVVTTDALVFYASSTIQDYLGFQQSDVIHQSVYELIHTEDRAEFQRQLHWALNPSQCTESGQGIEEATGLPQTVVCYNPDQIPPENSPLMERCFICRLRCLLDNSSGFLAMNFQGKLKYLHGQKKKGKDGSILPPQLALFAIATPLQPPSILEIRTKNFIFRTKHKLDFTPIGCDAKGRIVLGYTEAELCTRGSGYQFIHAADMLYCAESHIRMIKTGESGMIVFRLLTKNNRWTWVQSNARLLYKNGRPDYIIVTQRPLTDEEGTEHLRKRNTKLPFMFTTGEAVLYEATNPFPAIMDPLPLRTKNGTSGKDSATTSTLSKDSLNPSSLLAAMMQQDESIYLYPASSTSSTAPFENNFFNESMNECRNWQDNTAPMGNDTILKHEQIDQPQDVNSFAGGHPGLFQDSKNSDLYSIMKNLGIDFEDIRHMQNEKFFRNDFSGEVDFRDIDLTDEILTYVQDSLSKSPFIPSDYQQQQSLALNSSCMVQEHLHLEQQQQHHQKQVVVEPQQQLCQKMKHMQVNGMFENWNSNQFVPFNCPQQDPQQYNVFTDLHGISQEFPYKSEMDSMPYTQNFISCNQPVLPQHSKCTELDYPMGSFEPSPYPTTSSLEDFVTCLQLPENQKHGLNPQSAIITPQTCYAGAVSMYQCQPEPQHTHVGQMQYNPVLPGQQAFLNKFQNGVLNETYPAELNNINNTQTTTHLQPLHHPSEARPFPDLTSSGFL
# PolyA inhibitor = yeast polyadenylation inhibition; AID 1875; activity score, % at 12 µM; S. cerevisiae SKY197-pL101 polyadenylation reporter, beta-gal luminescence; efflux-impaired pdr1/pdr3 knockout yeast; score 100 = 6 SD above DMSO; 300,000 tested, 0.02% active;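 active means lowest replicate activity score at least 50, where 100 means six control SD above control mean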;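 further: yeast exposed to compound for 9 h at 30 °C; higher score means more reporter readthrough which indicates perturbed polyadenylation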
# Starred values were filed as active, the others as inactive; ? = inconclusive; . = not tested or not shown.
SMILES,Platelet DG rel,p-CIP stab down,HIF act,AHR act,PolyA inhibitor
O=C(NC1CCCCC1)c1ccc(-c2ccccc2[N+](=O)[O-])o1,5,1,7,59*,6
COC(=O)C1(C(F)(F)F)N=C2Sc3ccccc3N2C(N2CCOCC2)=N1 (centres undefined),105*,-12,0,-1,2
COc1ccc(OCc2cc(C(=O)NCC(C)Oc3cccnc3)no2)c(Cl)c1 (centres undefined),-8,-8,1,9,-14
COc1ccc(NC(=O)c2cc3ccc4c5ccccc5[nH]c4c3cc2O)cc1,1,4,-1,4,-9
O=C(Nc1ccc(C(=O)c2ccccc2)cc1)c1ccccc1,19,-10,3,1,19
CC(C)c1cc(-c2cc(C(=O)NCc3ccccc3)on2)nc(NC2CCCC2)n1,0,2,18*,5,2
CN(C)c1cc(N/N=C/c2ccccc2C(F)(F)F)nc(N(C)C)n1,-1,-2,0,55*,-1
CCOc1ccccc1C(=O)NC(C(=O)N(C)Cc1ccc2c(c1)OCO2)C(C)C (centres undefined),.,.,.,6,.
Cc1cc(N/N=C/c2ccc(O)cc2O)c2ccccc2n1,-5,-9,0,-1,8
Cc1cccc(NC(=O)c2ccccc2Br)n1,8,-3,1,62*,15
COc1ccccc1CCC(=O)OCC(=O)Nc1ccc(C(N)=O)cc1,19,-7,0,0,2
CCN(CC(=O)Nc1c(F)cccc1F)C(=O)/C=C/c1ccc2c(c1)OCO2,2,.,-31,9,19
O=c1cnnc(N/N=C/c2ccccn2)[nH]1,3,-6,75*,5,6
CC(C)Cn1cnc2c1c(=O)n(CC(=O)NC(=O)NC(C)(C)C)c(=O)n2Cc1ccccc1,12,-2,-1,-1,-17
O=C(Nc1ccc2cccnc2c1)c1ccc(Br)cc1,-2,13,-2,50*,-20
CCCn1c(NC(=O)c2ccccc2)nc2ccccc21,-5,-6,1,46,-13
COc1ccccc1Nc1nc(NCC(C)C)nc(N)c1[N+](=O)[O-],-3,2,0,79*,-35
CCCN(CCC)C(C)C(=O)NCC1(c2ccccc2)CCCC1 (centres undefined),-2,-14,719*,0,-13
Cc1ccc(Cl)cc1N1CCN(CC(O)COCc2ccco2)CC1 (centres undefined),1,-16,194*,2,2
COc1ccc(CNC(=O)CN2CCN(c3ccccc3O)CC2)cc1OC,3,-15,0,4,-7
Cc1nc(NC(=O)c2ccccc2)sc1-c1csc(Nc2ccc(Cl)cc2)n1,4,-20,1,59*,-6
Oc1c(Cl)cc(CN2CCOCC2)c2cccnc12,.,.,.,-4,.
Oc1ccc(-c2nc3ccccc3s2)cc1,?,-5,1,55*,21
Cc1ccc(OCCNC(=O)CCc2nc3sc4c(c3c(=O)[nH]2)CCCC4)cc1,-6,-1,45*,0,5
CC(=O)Nc1ccc(N(C(=O)c2ccccn2)C(C(=O)NC2CCCCC2)c2ccc(F)cc2)cc1 (centres undefined),7,-9,0,1,-4
SMILES,Platelet DG rel,p-CIP stab down,HIF act,AHR act,PolyA inhibitor
CCS(=O)(=O)Nc1ccc(-c2nnc(SCC(=O)OC)o2)cc1,50*,0,0,0,-5
O=C(COc1ccccc1)NNc1nc2ccccc2s1,-3,16,-1,50*,8
c1cncc(-c2nnc(SCc3nc4ccccc4[nH]3)o2)c1,1,-7,-1,73*,3
COc1cc(NC(=O)c2cc(C(C)C)on2)c(OC)cc1Cl,18,-21,-1,74*,12
CSc1ncccc1C(=O)Nc1cccc(S(=O)(=O)N2CCCCCC2)c1,.,.,.,4,.
N#CCCN(C(=O)c1cc2c(s1)-c1ccccc1S(=O)(=O)C2)c1ccccc1,-4,8,0,3,8
CC(=O)Nc1nc(NC(=O)/C=C/c2ccccc2)n(-c2ccccc2)n1,-6,-8,10*,33,-37
COc1ccc(C(=O)N2CCCC(CCC(=O)NCc3ccccc3F)C2)c(OC)n1 (centres undefined),-7,-7,0,4,-6
Cc1ccc2cc(/C=N/Nc3nc4ccccc4[nH]3)c(Cl)nc2c1,38,18,1,.,-15
COc1cc(/C=N/NC(=O)CC#N)ccc1Oc1nc(Cl)ncc1F,0,5,0,2,0
COCc1c(C#N)c(NCCc2ccc(F)cc2)nc(C)c1[N+](=O)[O-],-2,-10,0,76*,-10
O=c1c2ccccc2nc(SCCN2CCOCC2)n1CCc1ccccc1,1,-2,0,52*,15
Cc1ccc(N2CCN(c3ccc(NCc4nc5ccccc5n4C)cc3)CC2)cc1,4,-4,1,66*,5
Cc1c(Cl)cccc1NC(=S)N/N=C/c1ccccc1Cl,-16,0,41*,30,-27
CC(=O)N1CCN(c2nnc(-c3ccccc3)c3ccccc23)CC1,9,-1,-1,3,11
Cc1cc(SCc2ccc(Br)cc2)nc(=O)[nH]1,4,-9,1,0,-33
O=C1Cc2ccccc2C(=O)N1CCc1ccccc1,-4,-4,0,73*,-16
O=C(CSc1ccc(-c2ccc(Cl)cc2)nn1)N1CCCc2ccccc21,7,-3,-1,5,-2
C/C(=N\Nc1ccc(Cl)cc1)c1ccncc1,-3,4,0,68*,-15
O=C(CSc1nnnn1-c1cccnc1)Nc1ccccc1F,2,-1,0,12,12
COc1ccccc1NC(=S)NC(=O)Cc1ccccc1,9,.,0,14,0
CCOc1nc(NCCO)nc(Nc2ccc([N+](=O)[O-])cc2)n1,14,-8,-1,20,6
N=C1/C(=C\c2ccc(-c3cccc(Cl)c3)o2)C(=O)N=C2SC=C(c3ccccc3)N12,3,6,0,49*,6
O=C(Nc1cccc(Cl)c1)Nc1cccc(C(=O)O)c1,4,-7,12*,-5,0
N/C(=N\NS(=O)(=O)c1ccccc1Cl)c1ccccn1,-11,.,2,-1,18
SMILES,Platelet DG rel,p-CIP stab down,HIF act,AHR act,PolyA inhibitor
CCN1CCSc2ccc(C(=O)NCc3ccccc3F)cc21,11,6,1,44,21
CSc1cccc(NC(=O)/C=C/c2cccc(Cl)c2)c1,-3,-3,5,-6,9
O=c1[nH]c2ccccc2nc1/C=C(\O)c1cccs1,-1,-82,2,48*,0
COCCN1CCc2c(C)nc3c(-c4ccc(OC)c(OC)c4)cnn3c21,-3,-5,3,49*,9
O=C(NNc1cc(Cl)ccc1Cl)C1CCC1,2,-2,0,1,4
O=C(NC1CCCCC1)c1ccc([N+](=O)[O-])o1,-3,-7,-7,1,-13
